# Screening data from PubChem BioAssay.
# BAZ2B block: qHTS Assay for Inhibitors of BAZ2B. hit rate 4.4% among 360,000. AlphaScreen BAZ2B-H3K14Ac peptide displacement. Potency, µM (doses to about 114 µM), actives largely listed as inhibitors; further: nearly all actives have a fitted effect of over 60% in size
#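 Protein-peptide AlphaScreen: BAZ2B 50 nM, b-H3K14Ac 50 nM, 1x PBS pH 7.4 + 0.01% Tween-20. Preincubation 30 min RT; cpd 30 min RT (top 110 uM); beads 20 min RT, light-protected.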
# JMJD2A Tudor: qHTS Assay for Inhibitors of JMJD2A-Tudor Domain; Lysine-specific demethylase 4A (Homo sapiens), O75164; AlphaScreen JMJD2A-Tudor / H3K4me3 peptide binding; Potency, µM (series often up to 114 µM), most hits filed as inhibitors; hit rate 4.4% among 390,000; AID 504339, 2011; further: nearly all actives have a fitted effect of over 50% in size
# GCN5L2 inh: qHTS Assay for Inhibitors of GCN5L2. GCN5L2 HAT assay, ThioGlo1 CoA-SH fluorescence. Potency, µM (doses to about 58.9 µM), usual class: inhibitors. hit rate 0.21% among 390,000. AID 504327, 2011
#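 Titration-based screen in which CoA formation is detected via maleimide probe ThioGlo1 (50uM) turning fluorescent on thiol reaction; substrates H3(1-25) 75uM and acetyl-CoA 70uM, GCN5L2 20nM, 20 min incubation at room temperature.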
# PLK1 PBD block: qHTS for Inhibitors of PLK1-PDB (polo-like kinase 1 - polo-box domain): Primary Screen. hit rate 2.8% among 360,000. Potency, µM, actives largely listed as inhibitors. Plk1 PBD binding of FITC phosphopeptide, fluorescence polarization. Serine/threonine-protein kinase PLK1 (Homo sapiens), P53350; further: series mostly up to about 57 µM; nearly all actives have a fitted effect of over 65% in size
# HP1b chromo inh: HTS for Inhibitors of HP1-beta Chromodomain Interactions with Methylated Histone Tails; Chromobox protein homolog 1 (Homo sapiens), P83916; AlphaScreen HP1-beta / biotin-H3K9me3 peptide binding; Potency, µM (series often up to 114 µM), usual class: inhibitors; hit rate 0.56% among 390,000; further: nearly all actives have a fitted effect of over 70% in size
#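 AlphaScreen: HP1-beta (50 nM) preformed 30 min with biotin-H3(1-18)K9me3 peptide (50 nM) in PBS pH 7.4, 0.01% Tween-20. Compound added for 30 min at RT, then streptavidin donor/nickel chelate acceptor beads (10 ug/mL) for 30 min.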
# PI5P4K alpha inh: qHTS for Inhibitors of phosphatidylinositol 5-phosphate 4-kinase (PI5P4K); hit rate 1.2% among 330,000; max response, %; Phosphatidylinositol 5-phosphate 4-kinase type-2 alpha (Homo sapiens), P48426; AID 652105, 2013; PI5P4Kalpha enzyme, ADP-Glo luminescence, 60 min; active compounds read low; active means max response of -50% or lower; inconclusive means between -30% and -50%; inactive means -30% or higher; further: value at the top dose of about 77 µM
#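 ADP-Glo luminescence end-point read after a 60 min room-temperature kinase reaction of PI5P4Kalpha plus substrate, initiated with ATP at 5 microM final. Buffer: 0.038 M HEPES pH 7.4, EGTA, 0.1% CHAPS, 5% DMSO.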
# Hits are given with their value; 0 = inactive; ? = inconclusive; - = no result shown; [ ] = remark or other dose. Compounds with a hit are over-represented: about 7% of the library has one in this group of screens. Unless noted, the call rests on the fitted dose curve; in most records, active means well fitted curve in the direction sought with a large enough effect; inconclusive means small, poorly fitted or top-dose-only effect, or another doubt; inactive means no such curve, though single readings can be large; an effect the other way counts as inactive or inconclusive.
SMILES,BAZ2B block,JMJD2A Tudor,GCN5L2 inh,PLK1 PBD block,HP1b chromo inh,PI5P4K alpha inh
CCN(CC)c1ccc(C(=O)OCC(=O)NC2CCCCC2C)cc1 (stereo unspecified),0,50µM,0,30µM,0,0
O=C(CSc1nnc2[nH]c(=O)cc(-c3ccccc3)n12)Nc1ccc(F)cc1F,0,0,?,-,0,-
N#C/C(=C/c1ccc(-c2ccc(S(N)(=O)=O)cc2)o1)C(=O)Nc1ccccc1,0,0,0,0,0,?
Cc1nn(-c2cccc(Cl)c2)c2c1C(c1ccncc1)C(C#N)=C(N)O2 (stereo unspecified),39.8µM,79.4µM,0,?,?,0
Cc1ccccc1NC(=O)Cn1cc(S(=O)(=O)c2ccccc2)c(=O)c2ccccc21,?,0,0,-,0,-
O=C(CNC(=O)c1ccc(Cl)cc1Cl)NCCCn1ccnc1,0,0,0,0,0,0
O=C(NCCCSc1ccccc1)c1cc(Cl)ccc1O,50µM,0,0,0,0,0
Cc1ccc(CNC(=O)C(=O)NCC(c2cccs2)S(=O)(=O)c2ccc(C)cc2)cc1 (stereo unspecified),0,0,0,-,0,-
COc1ccc(-c2csc(NCc3ccco3)n2)cc1C,45µM,?,0,0,?,0
COc1ccc(Nc2nc(NCc3ccco3)nc(N/N=C/c3ccccc3)n2)cc1,79.4µM,?,0,0,0,0
CCOC(=O)C1CCCN(Cc2ccc(OC)cc2OC)C1 (stereo unspecified),0,1.3µM,0,0,?,0
COc1ccc(CN2C(=O)c3cccnc3C2=O)cc1S(=O)(=O)NCc1ccc(C)cc1,79µM,0,0,0,0,0
CCc1ccccc1NC(=O)Cc1ccc(-n2cccc2)cc1,0,?,0,7.52µM,?,?
Nc1c(SCCC(=O)O)ccc2c1C(=O)c1ccccc1C2=O,40µM,?,0,0,?,-87
COc1ccc(C2=CC(c3cc(OC)c(OC)c(OC)c3)NC(=S)N2)cc1 (stereo unspecified),0,0[11.4 µM],0,12µM,0,0
CCc1ccc(NC(=O)Cn2nc3c4ccccc4n(Cc4ccccc4)cc-3c2=O)cc1,0,0,0,-,0,-
CN(CC(=O)Nc1cccc(F)c1)C(=O)c1ccc(N2C(=O)c3ccccc3C2=O)cc1,0,0,0,0,0,0
CCOC(=O)C1=C(C)N(CCCC(=O)O)C(=O)NC1c1ccc2ccccc2c1 (stereo unspecified),-,0,-,0,0,-75
O=C(Cc1ccc(NC(=O)C2CCN(C(=O)C3CCCCC3)CC2)cc1)Nc1ccc(C(=O)N2CCOCC2)cc1,-,0,-,0,0,0
COc1ccccc1CNc1cc(-c2c(C)noc2C)ncn1,-,-,0,-,-,-
COc1ccccc1-c1nc2c(c(SCC(=O)Nc3ccc(C)c(C)c3)n1)Cc1c(CO)cnc(C)c1O2,0,0,0,-,0,-
O=C(O)Cn1cc(C(=S)N2CCCCC2)c2ccccc21,0,?,0,15µM,0,0
COc1ccc(NC(=S)Nc2cccc3cnccc23)cc1,0,0,0,?,0,0
CC(=O)OC(C(=O)Nc1nncs1)c1ccccc1 (stereo unspecified),-,-,-,0,-,0
Cc1cc(C(=O)N/N=C2\CC(=O)c3ccccc32)c(C)n1-c1ccc(F)cc1,40µM,0[11.4 µM],0,0,0,-64
O=C(CSc1nc2ccccc2c(=O)n1CCCN1CCOCC1)Nc1ccccc1OC(F)F,-,0,0,0,0,0
Cc1ccc(OCCCCN2CCc3ccccc3C2)c(C)c1,0,0,0,0,0,0
O=C(N/N=C/c1ccccc1O)c1cc[n+]([O-])cc1,20µM,35µM,0,0,0,0
